Assay results reported in PubChem BioAssay (NCATS).
“And” between values parts separate entries of the source, which are not always exact repeats. Equal entries are not always repeated. Inconclusive results are not listed. Entries that show only a call come without a potency. A number with no mark means an inactive call. The source made the active and inactive calls. Unless noted, calls come from the whole dose curve; as a rule, active = well fitted curve in the direction sought with a large enough effect; inconclusive = small, poorly fitted or top-dose-only effect, or another doubt; inactive = no such curve, though single readings can be large; an effect the other way counts as inactive or inconclusive.

Legend:
[1] = molecular target: ATP-dependent 6-phosphofructokinase (Trypanosoma brucei brucei) (UniProt O15648); test: qHTS Assay to Find Inhibitors of T. brucei phosphofructokinase: hit validation (AID 492961);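 note: luminescence reports ADP formed as PFK phosphorylates fructose-6-phosphate with ATP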; conditions: T. brucei PFK, ADP-Glo luminescence; series mostly up to 51.4 µM
Method in brief: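 ADP-Glo luminescence read-out of ADP formed by 1.25 nM PFK from 0.1 mM ATP and 0.5 mM F6P (TEA pH 8.0, 45 min, RT). Compounds titrated; activity normalized to no-enzyme and full-enzyme controls.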

[2] = molecular target: Ubiquitin carboxyl-terminal hydrolase 1 (Homo sapiens) (UniProt O94782); test: Inhibitors of USP1/UAF1: Pilot qHTS (AID 504865); conditions: purified USP1/UAF1, Ub-rhodamine cleavage fluorescence; series mostly up to 54.9 µM;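 note: rhodamine fluorescence freed from ubiquitin-rhodamine substrate followed over time; top concentration of the series differs between compounds; nearly all actives have a fitted effect of over 35% in size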
Method in brief: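 USP1/UAF1 complex (1nM) preincubated with compound 15 min at room temperature, then Ub-Rho substrate (150nM final) added. Fluorescence read kinetically at 480/540 nm, 6 reads every 60 seconds. Buffer: 50mM HEPES pH 7.8, 0.5mM EDTA, 0.1 mg/ml BSA, 1mM TCEP, 0.01% Tween-20.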

[3] = qHTS profiling for inhibitors of Plasmodium falciparum proliferation (AID 504749); note: potency is the fitted concentration of half-maximal effect; for all read-outs here: nearly all actives have a fitted effect of over 60% in size; conditions: P. falciparum in erythrocytes, SYBR Green DNA, 72 h; for activity, negative = inhibition: at 28.7 µM (top of the series)
Method in brief: (§1)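 In a 72 h erythrocytic culture (37 C, humidified, 5% CO2) at 2.5% hematocrit and 0.3% starting parasitemia, compounds were tested; SYBR Green I in detergent lysis buffer stained parasite DNA overnight.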

CP192 = test: as above; conditions: P. falciparum in erythrocytes, SYBR Green DNA, 72 h; series mostly up to 28.7 µM
Method in brief: as §1

CP211 = test: as above; conditions: P. falciparum in erythrocytes, SYBR Green DNA, 72 h; series mostly up to 28.7 µM
Method in brief: as §1

CP215 = test: as above; conditions: P. falciparum in erythrocytes, SYBR Green DNA, 72 h; series mostly up to 28.7 µM
Method in brief: as §1

CP262 = test: as above; conditions: P. falciparum in erythrocytes, SYBR Green DNA, 72 h; series mostly up to 28.7 µM
Method in brief: as §1

CP269 = test: as above; conditions: P. falciparum in erythrocytes, SYBR Green DNA, 72 h; series mostly up to 28.7 µM
Method in brief: as §1

CP291 = test: as above; conditions: P. falciparum in erythrocytes, SYBR Green DNA, 72 h; series mostly up to 28.7 µM
Method in brief: as §1

CP305 = test: as above; conditions: P. falciparum in erythrocytes, SYBR Green DNA, 72 h; series mostly up to 28.7 µM
Method in brief: as §1

CP329 = test: as above; conditions: P. falciparum in erythrocytes, SYBR Green DNA, 72 h; series mostly up to 28.7 µM
Method in brief: as §1

CP335 = test: as above; conditions: P. falciparum in erythrocytes, SYBR Green DNA, 72 h; series mostly up to 28.7 µM
Method in brief: as §1

DIV17 = test: as above; conditions: P. falciparum in erythrocytes, SYBR Green DNA, 72 h; series mostly up to 28.7 µM
Method in brief: as §1

DIV30 = test: as above; conditions: P. falciparum in erythrocytes, SYBR Green DNA, 72 h; series mostly up to 28.7 µM
Method in brief: as §1

GB4 = test: as above; conditions: P. falciparum in erythrocytes, SYBR Green DNA, 72 h; series mostly up to 28.7 µM
Method in brief: as §1

PC26 = test: as above; conditions: P. falciparum in erythrocytes, SYBR Green DNA, 72 h; series mostly up to 28.7 µM
Method in brief: as §1

W2 = test: as above; conditions: P. falciparum in erythrocytes, SYBR Green DNA, 72 h; series mostly up to 28.7 µM
Method in brief: as §1

[4] = molecular target: Androgen receptor (Homo sapiens) (UniProt P10275); test: qHTS assay for small molecule agonists of androgen receptor signaling (AID 588515; active = well fitted curve in the direction sought with a large enough effect in the signal ratio, with a control signal flat; the % refers to the signal ratio); conditions: AR-UAS-bla HEK293, beta-lactamase ratio, agonist 16 h; stronger effect = higher value
Method in brief: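 Stimulation of an AR-responsive β-lactamase reporter in GripTite HEK293 cells was measured after 16 h compound exposure at 37 °C, via CCF4 fluorescence after 2 h RT. EC50 from Hill fits, normalized to R1881 at 30 nM.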

[5] = molecular target: Androgen receptor (Homo sapiens) (UniProt P10275); test: qHTS assay for small molecule antagonists of androgen receptor signaling (AID 588516; active = well fitted curve in the direction sought with a large enough effect in the signal ratio, with a control signal flat, not every such curve was filed as active; the % refers to the signal ratio); conditions: AR-UAS-bla HEK293, beta-lactamase ratio, antagonist mode, 16 h; series mostly up to 76.8 µM
Method in brief: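 AR-UAS-bla-GripTite HEK 293 cells (2000/well, 5 h at 37 C) received compound titrations, then R1881 at 10 nM final; after 16 h at 37 C, CCF4 dye 2 h RT, beta-lactamase fluorescence read; IC50 from Hill fits.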

[6] = Cell Viability - NIH 3T3 (AID 541); conditions: NIH 3T3 cell viability, qHTS; activity change, negative = cytotoxicity: at 92.2 µM (top of the series);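 note: cells exposed to compound for 40 hours; nearly all actives have a fitted effect of over 25% in size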
Method in brief: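 qHTS format; 40 hr compound exposure, 37 °C; CellTiter-Glo luminescence (cellular ATP) read-out after 20 min at RT. Decrease in ATP = cytotoxicity; AC50 from standard Hill fit.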

Sequence of Ubiquitin carboxyl-terminal hydrolase 1 (Homo sapiens) (O94782 whole entry, looked up): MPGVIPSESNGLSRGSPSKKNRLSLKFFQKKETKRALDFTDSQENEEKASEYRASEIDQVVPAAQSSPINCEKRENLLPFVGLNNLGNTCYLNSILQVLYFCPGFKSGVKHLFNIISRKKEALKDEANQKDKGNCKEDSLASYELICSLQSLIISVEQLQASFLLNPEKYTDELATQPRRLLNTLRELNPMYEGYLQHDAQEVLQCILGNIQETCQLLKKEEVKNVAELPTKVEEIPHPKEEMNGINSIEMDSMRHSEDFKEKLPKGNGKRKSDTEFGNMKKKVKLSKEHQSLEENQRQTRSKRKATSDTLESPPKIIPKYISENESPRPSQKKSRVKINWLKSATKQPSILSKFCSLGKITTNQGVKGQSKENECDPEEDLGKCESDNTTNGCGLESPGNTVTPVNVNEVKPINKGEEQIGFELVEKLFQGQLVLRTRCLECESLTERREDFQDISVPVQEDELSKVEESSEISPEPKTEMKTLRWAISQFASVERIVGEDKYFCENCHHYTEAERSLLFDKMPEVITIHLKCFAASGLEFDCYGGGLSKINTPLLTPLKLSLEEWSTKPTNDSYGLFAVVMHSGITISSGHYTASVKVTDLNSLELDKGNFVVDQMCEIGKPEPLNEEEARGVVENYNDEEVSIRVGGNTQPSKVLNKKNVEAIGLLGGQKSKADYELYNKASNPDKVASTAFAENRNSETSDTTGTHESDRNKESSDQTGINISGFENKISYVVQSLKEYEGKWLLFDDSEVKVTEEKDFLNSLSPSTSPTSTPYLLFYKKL
Sequence of Androgen receptor (Homo sapiens) (P10275 whole entry, looked up): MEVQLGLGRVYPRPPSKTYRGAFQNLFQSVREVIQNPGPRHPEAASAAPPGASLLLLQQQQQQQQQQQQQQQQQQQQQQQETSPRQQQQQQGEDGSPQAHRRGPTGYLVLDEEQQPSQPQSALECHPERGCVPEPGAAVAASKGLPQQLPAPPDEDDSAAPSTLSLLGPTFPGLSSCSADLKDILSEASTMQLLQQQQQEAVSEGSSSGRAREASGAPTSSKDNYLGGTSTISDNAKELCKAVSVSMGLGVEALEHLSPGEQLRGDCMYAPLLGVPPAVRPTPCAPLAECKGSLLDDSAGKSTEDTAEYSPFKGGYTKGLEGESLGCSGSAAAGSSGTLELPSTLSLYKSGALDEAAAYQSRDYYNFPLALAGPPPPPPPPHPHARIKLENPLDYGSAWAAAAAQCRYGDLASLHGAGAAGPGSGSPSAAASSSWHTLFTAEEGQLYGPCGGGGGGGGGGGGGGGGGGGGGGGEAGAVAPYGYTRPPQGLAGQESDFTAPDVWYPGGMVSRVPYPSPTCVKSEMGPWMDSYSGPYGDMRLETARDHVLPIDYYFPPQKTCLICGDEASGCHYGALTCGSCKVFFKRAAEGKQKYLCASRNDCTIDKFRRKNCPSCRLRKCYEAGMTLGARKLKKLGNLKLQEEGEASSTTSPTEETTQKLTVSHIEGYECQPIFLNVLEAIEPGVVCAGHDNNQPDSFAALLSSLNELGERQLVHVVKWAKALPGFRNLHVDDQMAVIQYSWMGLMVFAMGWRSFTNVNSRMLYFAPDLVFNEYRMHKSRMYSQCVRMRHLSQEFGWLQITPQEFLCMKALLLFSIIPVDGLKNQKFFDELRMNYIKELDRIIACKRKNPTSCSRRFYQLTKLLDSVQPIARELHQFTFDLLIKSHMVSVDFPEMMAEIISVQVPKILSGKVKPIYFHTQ
Sequence of ATP-dependent 6-phosphofructokinase (Trypanosoma brucei brucei) (O15648 whole entry, looked up): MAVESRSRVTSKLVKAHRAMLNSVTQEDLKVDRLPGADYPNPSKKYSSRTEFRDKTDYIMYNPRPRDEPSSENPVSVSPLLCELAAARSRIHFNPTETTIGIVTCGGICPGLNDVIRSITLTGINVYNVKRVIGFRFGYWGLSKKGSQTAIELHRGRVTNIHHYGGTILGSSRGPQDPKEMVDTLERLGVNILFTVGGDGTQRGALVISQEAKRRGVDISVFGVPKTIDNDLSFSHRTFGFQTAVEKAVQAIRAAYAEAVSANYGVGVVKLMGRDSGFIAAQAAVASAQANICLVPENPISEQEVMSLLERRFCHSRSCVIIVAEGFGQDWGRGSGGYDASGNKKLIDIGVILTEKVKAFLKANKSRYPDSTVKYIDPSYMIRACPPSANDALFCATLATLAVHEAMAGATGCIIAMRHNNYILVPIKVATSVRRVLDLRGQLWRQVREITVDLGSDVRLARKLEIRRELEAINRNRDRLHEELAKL

## C/C=C\c1ccc(OC)cc1
[1]
  outcome: inactive
[2]
  Potency: inactive
[3]; parasite line A
  activity, negative = inhibition: -0.333%
[3]; parasite line B
  activity, negative = inhibition: -2.16%
CP192
  Potency: inactive
CP211
  Potency: inactive
CP215
  Potency: inactive
CP262
  Potency: inactive
CP269
  Potency: inactive
CP291
  Potency: inactive
CP305
  Potency: inactive
CP329
  Potency: inactive
CP335
  Potency: inactive
DIV17
  Potency: inactive
DIV30
  Potency: inactive
GB4
  Potency: inactive
PC26
  Potency: inactive
W2
  Potency: inactive

## Cc1cccc([N+](=O)[O-])c1C
[4]
  activation: 2.99% and 5.65%
[5]
  outcome: inactive

## O=C(O)CC(C(=O)O)C(CC(=O)O)C(=O)O (stereo unspecified)
[6]
  Potency: inactive

## COCC(=O)O
[6]
  Potency: inactive

## C=Cc1ccccc1Cl
[4]
  activation: -2.34%
[5]
  outcome: inactive

## CCCCCCCCO
[6]
  Potency: inactive

## CC(=O)O[C@@]12CO[C@@H]1C[C@H](O)[C@@]1(C)C(=O)[C@H](O)C3=C(C)[C@@H](OC(=O)C(O)[C@@H](NC(=O)OC(C)(C)C)c4ccccc4)C[C@@](O)([C@@H](OC(=O)c4ccccc4)[C@H]21)C3(C)C (stereo partly specified)
[1]
  outcome: inactive
[2]
  Potency: inactive
[3]; parasite line A
  Potency: 0.0316 µM (active)
[3]; parasite line B
  Potency: 0.0282 µM (active)
CP192
  Potency: 0.0269 µM (active)
CP211
  Potency: 0.0426 µM (active)
CP215
  Potency: 0.0675 µM (active)
CP262
  Potency: 0.0338 µM (active)
CP269
  Potency: 0.0426 µM (active)
CP291
  Potency: 0.0379 µM (active)
CP305
  Potency: 0.0426 µM (active)
CP329
  Potency: 0.0338 µM (active)
CP335
  Potency: 0.0213 µM (active)
DIV17
  Potency: 1.35 µM (active)
DIV30
  Potency: 0.0536 µM (active)
GB4
  Potency: 0.0301 µM (active)
PC26
  Potency: 0.0379 µM (active)
W2
  Potency: 0.0151 µM (active)

## O=[N+]([O-])c1cccc(Cl)c1Cl
[6]
  Potency: inactive

## Cc1c(N=C=O)cccc1N=C=O
[4]
  activation: -8.11% and -0.971%
[5]
  outcome: inactive

## NC1=NC(S)C2N=CN=C2N1 (stereo unspecified)
[1]
  outcome: inactive
[2]
  Potency: inactive
[3]; parasite line A
  activity, negative = inhibition: 3.76%
[3]; parasite line B
  activity, negative = inhibition: -5.29%
CP192
  Potency: inactive
CP211
  Potency: inactive
CP215
  Potency: inactive
CP262
  Potency: inactive
CP269
  Potency: inactive
CP291
  Potency: inactive
CP305
  Potency: inactive
CP329
  Potency: inactive
CP335
  Potency: inactive
DIV17
  Potency: inactive
DIV30
  Potency: inactive
GB4
  Potency: inactive
PC26
  Potency: inactive
W2
  Potency: inactive

## CCCN(CCC)C(=O)SCC
[4]
  activation: 12.4% and -3.98%
[5]
  outcome: inactive

## COc1ccc2[nH]cc(CCNc3ncncc3-c3cccc(C#N)c3)c2c1
[2]
  Potency: inactive

## CC(C)=CCCC(C)CCO (stereo unspecified)
[2]
  Potency: inactive
[4]
  activation: 11% and 2.32%
[5]
  outcome: inactive

## Clc1cc(Cl)c(Cl)c(Cl)c1Cl
[6]
  Potency: inactive

## CCCCC(CC)CN (stereo unspecified)
[4]
  activation: 5.31% and -4.67%
[5]
  outcome: inactive

## OCCNCCO
[6]
  Potency: inactive

## c1ccc2c(c1)[nH]c1ccccc12
[6]
  Potency: inactive
[5]
  outcome: inactive

## C1OCOCO1
[1]
  outcome: inactive
[2]
  Potency: inactive
[3]; parasite line A
  activity, negative = inhibition: -0.0178%
[3]; parasite line B
  activity, negative = inhibition: 3.44%
CP192
  Potency: inactive
CP211
  Potency: inactive
CP215
  Potency: inactive
CP262
  Potency: inactive
CP269
  Potency: inactive
CP291
  Potency: inactive
CP305
  Potency: inactive
CP329
  Potency: inactive
CP335
  Potency: inactive
DIV17
  Potency: inactive
DIV30
  Potency: inactive
GB4
  Potency: inactive
PC26
  Potency: inactive
W2
  Potency: inactive

## c1ccc2c(c1)c1cccc3ccc4cccc2c4c31
[5]
  outcome: inactive

## CCO
[4]
  activation: 30.9%
[5]
  outcome: inactive

## COC(=O)c1ccc(C)cc1
[6]
  Potency: inactive

## COc1ccc2nc(N)sc2c1
[4]
  activation: 3.27% and 6.72%
[5]
  outcome: inactive

## Cc1ccc([N+](=O)[O-])c(C)c1
[6]
  Potency: inactive
